TDP1 cell noCPT = qHTS for Inhibitors of human tyrosyl-DNA phosphodiesterase 1 (TDP1): qHTS in cells in absence of CPT | DT40 Tdp1-/- hTDP1 cells, no CPT, ATP luminescence, 48 h | Potency, µM (series often up to 46.2 µM), inactives show at the top dose activity change, negative = growth inhibition, hits mostly inhibitors | actives 15% (n = 420,000); further: potency means the concentration at half of the fitted maximal effect; nearly all actives have a fitted effect of over 55% in size
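Growth of hTDP1-complemented DT40 Tdp1-knockout cells is measured by ATP luminescence after at least 48 hr compound exposure at 37 °C, with DMSO substituting for the 20 nM CPT used in the parallel screen.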
VP16 counter = inhibits Gal4-VP16 luciferase reporter, ROR gamma counter-screen; Drosophila S2 Gal4-VP16 UAS-luciferase, luminescence, 20 h; Potency, µM (titrated, usually from 53.6 µM), without a hit: at the highest dose activity, negative = inhibition, usual class: inhibitors; actives 3.5% (n = 310,000); AID 2546;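 further: Gal4-VP16 expression switched on by copper sulfate through the metallothionein promoter; potency means the concentration at half of the fitted maximal effect; nearly all actives have a fitted effect of over 50% in size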
RORg inh = ROR gamma (mouse) transcription inhibition; P51450; Drosophila S2 Gal4-RORgamma UAS-luciferase reporter, 20 h; AID 2551; Potency, µM (highest dose often 53.6 µM), for inactives: at the top dose activity change, negative = inhibition, most hits filed as inhibitors; actives 5.4% (n = 310,000); further: potency means the concentration at half of the fitted maximal effect; nearly all actives have a fitted effect of over 60% in size
Target sequence (P51450 whole entry, looked up, the tested form may be a part): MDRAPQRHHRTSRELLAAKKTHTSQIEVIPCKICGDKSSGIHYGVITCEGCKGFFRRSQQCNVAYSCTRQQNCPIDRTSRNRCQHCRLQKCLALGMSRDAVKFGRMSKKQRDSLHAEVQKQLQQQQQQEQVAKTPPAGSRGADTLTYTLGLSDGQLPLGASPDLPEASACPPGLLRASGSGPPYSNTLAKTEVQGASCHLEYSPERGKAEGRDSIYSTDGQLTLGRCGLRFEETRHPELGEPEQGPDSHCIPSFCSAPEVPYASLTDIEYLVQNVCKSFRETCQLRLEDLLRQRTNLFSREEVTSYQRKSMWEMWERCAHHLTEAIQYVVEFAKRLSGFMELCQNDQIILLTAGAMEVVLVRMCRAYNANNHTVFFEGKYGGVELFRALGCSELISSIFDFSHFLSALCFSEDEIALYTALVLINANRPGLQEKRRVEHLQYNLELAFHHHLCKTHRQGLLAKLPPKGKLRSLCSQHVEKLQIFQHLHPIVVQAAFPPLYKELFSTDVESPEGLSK
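In this cell-based reporter format, copper sulfate (700 uM final) drives Gal4–ROR gamma fusion expression from a metallothionein promoter in Drosophila Schneider cells; compounds preincubated 1 hr, reporter read after 20 hr at ambient temperature.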
LDHA inh = LDHA (human) enzyme inhibition; P00338; AID 1347041; actives 0.15% (n = 480,000); activity change, % (values are at about 110 or 230 µM); purified LDHA, NADH/diaphorase-resazurin fluorescence; stronger effect = lower value; in the data active means activity change below about -30%; inconclusive means mostly about -25% to -30%;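 further: plate controls were DMSO wells for no effect and wells without enzyme for full effect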
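Human LDH5 at 2 nM final in Tris HCl pH 7.4 with 0.06 mM NADH and 0.2 mM pyruvate, reacted 5 minutes at room temperature. Remaining NADH coupled via diaphorase/resazurin; resorufin fluorescence read at 0 and 20 minutes, normalized to enzyme-free and DMSO wells.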
IL1B secr inh = inhibitors of inflammasome signaling (IL-1 beta secretion) | THP-1 LPS/ATP IL-1B secretion, AlphaLISA, 16 h; stronger effect = lower value | activity change, % at 57.5 µM | actives 4.7% (n = 360,000) | AID 743279; in the data active means activity change below about -50%; inconclusive means mostly about -30% to -49%
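THP-1 cells pretreated 1 hr with compounds (up to 57.5 uM final), then stimulated with LPS (250 ng/mL final) plus ATP (1.25 mM final); secreted IL-1B measured by AlphaLISA after 16 hr, decreased signal indicating inhibition.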
DT40 TDP1 CPT = DT40-hTDP1 cell growth loss with CPT; chicken DT40 Tdp1-/-;hTDP1 cells + 20 nM CPT, ATP luminescence, 48 h; Potency, µM (highest dose often 46.2 µM), for the others: at the top dose activity change, negative = growth inhibition, actives largely listed as inhibitors; actives 12% (n = 420,000); AID 686979; further: potency means the concentration at half of the fitted maximal effect; nearly all actives have a fitted effect of over 55% in size
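Chicken DT40 Tdp1-/- cells complemented with human TDP1, 400 cells/well, exposed to compounds plus 20 nM camptothecin for at least 48 h at 37 C; viability read as ATP content by CellTiter-Glo luminescence.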
* = called active by the depositor; ? = inconclusive; . = not tested or not shown. The list is not random: actives were taken first. Their share in the collection is about 18%. Unless noted, the call rests on the fitted dose curve; in most records, active means well fitted curve in the direction sought with a large enough effect; inconclusive means small, poorly fitted or top-dose-only effect, or another doubt; inactive means no such curve, though single readings can be large; an effect the other way counts as inactive or inconclusive. Unless noted, on the % scale 0 is the no-effect control and ±100 the full control effect.

SMILES	TDP1 cell noCPT	VP16 counter	RORg inh	LDHA inh	IL1B secr inh	DT40 TDP1 CPT
CCN(CC)C(=O)[C@H]1C[C@H](CC(=O)NCCc2ccccn2)C(=O)N2CCc3c([nH]c4cc(-c5ccco5)ccc34)[C@]12C	?	.	.	-12	4	18µM*
Cc1cc(NC(=O)c2ccccc2NS(=O)(=O)c2c(C)c(C)cc(C)c2C)no1	?	-6%	4%	-8	24	?
Cc1cccc(C)c1NC(=S)NCc1ccccc1	-17%	0%	19%	-4	19	-17%
CC(c1nnc(-c2cccs2)o1)N(C)Cc1ccccc1F (configuration not stated)	.	.	.	5	.	.
O=C(NC(=S)Nc1ccccc1N1CCN(C(=O)c2ccccc2)CC1)c1cccs1	?	-7%	-21%	-3	9	?
O=c1c2ccccc2n2c(-c3ccccc3O)nnc2n1Cc1ccc(F)cc1	-11%	.	.	-16	.	-5%
Cc1cccc(N2CCN(C(=O)c3cccc(N4C(=O)C5C6C=CC(C6)C5C4=O)c3)CC2C)c1 (configuration not stated)	21µM*	3%	?	1	11	13µM*
COc1cc2c(cc1OC)C(c1ccccc1)N(C(=O)CCl)CC2 (configuration not stated)	2.9µM*	?	25µM*	-1	-96*	3.3µM*
O=C(NC(c1ccc(-c2ccccc2)cc1)c1cnccn1)C1CCN(CCOc2ccc(F)cc2)CC1 (configuration not stated)	?	.	.	2	-54*	?
Clc1ccc(-c2nc(CN3CCCC3c3ccsc3)co2)cc1 (configuration not stated)	.	.	.	3	.	.
Cc1cccc(C(O)c2ncc(-c3ccccc3)[nH]2)c1C (configuration not stated)	-23%	.	.	-4	-9	18µM*
CCOc1ccc(N2CC(NC(=O)C(CC)CC)CC2=O)cc1 (configuration not stated)	.	.	.	4	.	.
COc1ccc(NCC(=O)Nc2ccc(Br)cc2F)c(OC)c1	13µM*	5%	42%	4	?	?
O=C(NC(NC(=S)Nc1c(Cl)cc(Cl)cc1Cl)C(Cl)(Cl)Cl)OCc1ccccc1 (configuration not stated)	16µM*	5.6µM*	7.1µM*	-7	-58*	?
O=C(O)CCCN1CCCCCC1	.	.	.	5	.	.
CC(C)NCC(O)Cn1c2c(c3ccccc31)CCc1c-2cnn1-c1ccccc1 (configuration not stated)	5.8µM*	?	?	-1	-16	3.7µM*
CCCCn1nc2cc(C(=O)NCC34CC5CC(CC(C5)C3)C4)ccc2c1OC	?	-12%	0%	1	-2	18µM*
O=C(Nc1ccc2c(c1)OCO2)N1CCN(c2ncc(C(F)(F)F)cc2Cl)CC1	12µM*	-9%	?	6	-61*	21µM*
Cn1cc(Cl)c(-c2n[nH]c(=S)n2C2CCCCC2)n1	13%	?	6.3µM*	-2	12	0%
COc1cccc(Nc2sc(C(=O)c3ccc(Cl)cc3)c(N)c2C(=O)NCc2ccc(C)cc2)c1	4.6µM*	.	.	-1	.	2.9µM*
CCCCCCn1c(NCCO)nc2c1c(=O)n(C)c(=O)n2C	.	.	.	0	.	.
O=C(/C=C/c1ccc(Cl)c(Cl)c1)NC1=NCCS1	-13%	?	7.9µM*	-3	-4	-23%
COc1cc2oc(=O)c(CC(=O)NCCc3ccccc3F)c(C)c2cc1OC	-16%	.	.	-11	.	1%
Cc1cccc(OCc2nnc(SCC(=O)N3CCN(c4ccccc4)CC3)o2)c1C	18µM*	-15%	35%	3	-2	?
Cc1cn([C@H]2C[C@H](N[S+](=O)([O-])c3ccc4c(c3)OCCO4)[C@@H](CO)O2)c(=O)[nH]c1=O	.	.	.	1	.	.
SMILES	TDP1 cell noCPT	VP16 counter	RORg inh	LDHA inh	IL1B secr inh	DT40 TDP1 CPT
O=C(Nc1ccc2c(c1)OCCO2)C(c1cc2ccccc2o1)N1CCC(Cc2ccccc2)CC1 (configuration not stated)	?	.	.	-8	44	?
Cc1ccsc1C(=O)OCC(=O)N1c2ccccc2NC(=O)C1(C)C	.	.	.	-4	.	.
COc1ccc(Cn2c(C(=O)O)c(CNCCc3cccs3)c3ccc(C)cc32)cc1	23µM*	.	.	-1	.	?
Nc1ccc(O)c([N+](=O)[O-])c1	-17%	5%	-17%	-1	-5	-13%
CC(NC(=O)CNC(=O)OCc1ccccc1)C(=O)NCC(=O)O (configuration not stated)	.	.	.	-4	.	.
CCOC(=O)C1Nc2ccccc2C2c3ccccc3CC12 (configuration not stated)	2.6µM*	.	.	-5	-10	21µM*
Cc1ccc(NC(=O)CCCc2cccs2)c(F)c1	.	.	.	-3	.	.
Cc1c(=O)n(OCc2cccc(F)c2)c2ccccc2[n+]1[O-]	?	-7%	8%	0	0	-6%
Cc1c(C(=O)NCC2COc3ccccc3O2)oc2ccc(S(=O)(=O)N3CCOCC3)cc12 (configuration not stated)	?	-13%	40%	-10	-8	?
Cc1ccc(OCCSc2ncccn2)c(C)c1	0%	?	10µM*	0	-10	-14%
CCN(CC)S(=O)(=O)c1cccc(NC(=S)Nc2cc(C)ccc2C)c1	.	.	.	6	.	.
C[C@@H]1CN([C@H](C)CO)C(=O)CCCn2nncc2CO[C@H]1CN(C)C	1%	.	.	-33*	21	2%
O=C(NC1CCCCC1)C(c1ccccc1)N(Cc1ccc2c(c1)OCO2)C(=O)c1cnsn1 (configuration not stated)	?	2%	28%	-4	-61*	21µM*
CCc1ccc(NC(=O)C2CCN(S(=O)(=O)c3c(C)noc3/C=C\c3ccc(OC)cc3)CC2)cc1	5.2µM*	.	.	1	.	8.2µM*
COc1ccc(O)c(/C=N/Nc2nc(Nc3ccccc3)nc(-n3nc(C)cc3C)n2)c1	0.52µM*	0.63µM*	0.63µM*	4	-23	0.58µM*
